Test results: publication PMC7862700, “An all-to-all approach to the identification of sequence-specific readers for epigenetic DNA modifications on cytosine”

Key:
Experiment in all cases: DAPPL (digital affinity profiling via proximity ligation, sequencing); 10 mM Tris-HCl pH 7.5, 50 mM NaCl, 1 mM DTT, 4% glycerol, room temperature, 30 min; GST-TFs on glutathione beads, 16-mer random dsDNA library, 0.1% formaldehyde crosslink after washing; high values mean tight binding
[1] = target: T1, FLI1 (Homo sapiens, UniProt Q01543 1-452); conditions: protein: recombinant; tags: N-terminal GST; dsDNA, one strand shown
T1 sequence: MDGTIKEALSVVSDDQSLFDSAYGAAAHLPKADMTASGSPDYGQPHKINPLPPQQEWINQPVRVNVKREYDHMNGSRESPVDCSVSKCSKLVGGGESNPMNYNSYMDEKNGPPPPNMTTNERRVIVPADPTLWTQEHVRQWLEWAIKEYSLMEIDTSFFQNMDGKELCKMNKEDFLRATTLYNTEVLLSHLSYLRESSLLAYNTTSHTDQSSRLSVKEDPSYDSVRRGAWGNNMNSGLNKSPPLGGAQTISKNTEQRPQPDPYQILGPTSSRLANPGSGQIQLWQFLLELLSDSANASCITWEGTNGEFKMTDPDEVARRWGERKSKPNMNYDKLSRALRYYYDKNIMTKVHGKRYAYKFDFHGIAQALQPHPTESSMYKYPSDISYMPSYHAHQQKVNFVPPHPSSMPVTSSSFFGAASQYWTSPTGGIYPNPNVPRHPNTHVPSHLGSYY
Method in brief: (§1)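 The binding signal reported is, for every hexamer, its read frequency for a factor over its read frequency for the tag-only sample. Reads came from pools of yeast-expressed, GST-fused human transcription factors on glutathione beads, barcoded with DNA and mixed with that sample, which were incubated with 200 nmole of a random double-stranded 16-mer DNA library in Tris/NaCl/DTT/glycerol buffer at room temperature for 30 min. After washing, the pools were crosslinked with 0.1% formaldehyde, proximity-ligated with BsaI/T4 ligase for 1 h at 37 °C, PCR-amplified and sequenced on an Illumina NextSeq500.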

[2] = target: T2, ELK1 (Homo sapiens, UniProt P19419 1-428); conditions: protein: recombinant; tags: N-terminal GST; dsDNA, one strand shown
T2 sequence: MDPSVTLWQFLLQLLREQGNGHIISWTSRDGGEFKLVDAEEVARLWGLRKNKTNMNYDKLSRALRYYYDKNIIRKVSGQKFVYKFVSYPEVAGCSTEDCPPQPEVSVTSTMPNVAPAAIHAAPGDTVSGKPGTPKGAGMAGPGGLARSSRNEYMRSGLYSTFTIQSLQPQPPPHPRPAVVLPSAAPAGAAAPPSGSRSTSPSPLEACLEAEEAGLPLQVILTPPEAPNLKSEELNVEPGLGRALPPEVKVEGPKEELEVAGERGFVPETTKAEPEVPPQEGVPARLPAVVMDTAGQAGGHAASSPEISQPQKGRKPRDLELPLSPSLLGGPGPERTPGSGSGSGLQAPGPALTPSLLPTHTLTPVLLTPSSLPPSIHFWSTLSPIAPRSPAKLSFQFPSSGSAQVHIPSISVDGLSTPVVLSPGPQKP
Method in brief: as §1

[3] = target: T3, GABPA (Homo sapiens, UniProt Q06546 1-454); conditions: protein: recombinant; tags: N-terminal GST; dsDNA, one strand shown
T3 sequence: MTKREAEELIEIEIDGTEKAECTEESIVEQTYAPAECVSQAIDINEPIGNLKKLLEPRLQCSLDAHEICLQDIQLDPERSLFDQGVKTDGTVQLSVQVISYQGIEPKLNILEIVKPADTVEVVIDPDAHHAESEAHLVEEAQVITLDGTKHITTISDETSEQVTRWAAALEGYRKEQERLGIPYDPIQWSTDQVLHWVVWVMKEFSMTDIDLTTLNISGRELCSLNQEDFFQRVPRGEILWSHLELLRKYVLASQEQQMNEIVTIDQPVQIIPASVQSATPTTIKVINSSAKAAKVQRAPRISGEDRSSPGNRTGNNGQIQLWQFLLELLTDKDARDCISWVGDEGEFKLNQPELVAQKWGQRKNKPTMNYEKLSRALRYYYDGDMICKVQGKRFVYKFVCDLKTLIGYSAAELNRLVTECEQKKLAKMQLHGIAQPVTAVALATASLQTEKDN
Method in brief: as §1

[4] = target: T4, ERG (Homo sapiens, UniProt P11308 1-479); conditions: protein: recombinant; tags: N-terminal GST; dsDNA, one strand shown
T4 sequence: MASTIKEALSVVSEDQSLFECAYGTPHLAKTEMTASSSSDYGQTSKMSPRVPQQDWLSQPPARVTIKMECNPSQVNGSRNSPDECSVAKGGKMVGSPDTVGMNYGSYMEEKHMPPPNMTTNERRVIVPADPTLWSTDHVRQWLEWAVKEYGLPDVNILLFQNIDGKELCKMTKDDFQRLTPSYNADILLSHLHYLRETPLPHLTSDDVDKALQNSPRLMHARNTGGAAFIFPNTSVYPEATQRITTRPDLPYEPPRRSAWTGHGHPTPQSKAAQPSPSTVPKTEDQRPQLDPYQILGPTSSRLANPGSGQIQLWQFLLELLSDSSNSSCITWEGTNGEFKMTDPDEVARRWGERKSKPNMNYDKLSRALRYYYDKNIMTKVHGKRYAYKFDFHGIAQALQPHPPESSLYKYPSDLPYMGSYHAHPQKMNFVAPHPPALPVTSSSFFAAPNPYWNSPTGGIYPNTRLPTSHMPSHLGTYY
Method in brief: as §1

[5] = target: ELF1 (Homo sapiens, UniProt P32519 1-619); conditions: protein: recombinant; tags: N-terminal GST; dsDNA, one strand shown
Method in brief: as §1

[6] = target: T5, EHF (Homo sapiens, UniProt Q9NZC4 1-300); conditions: protein: recombinant; tags: N-terminal GST; dsDNA, one strand shown
T5 sequence: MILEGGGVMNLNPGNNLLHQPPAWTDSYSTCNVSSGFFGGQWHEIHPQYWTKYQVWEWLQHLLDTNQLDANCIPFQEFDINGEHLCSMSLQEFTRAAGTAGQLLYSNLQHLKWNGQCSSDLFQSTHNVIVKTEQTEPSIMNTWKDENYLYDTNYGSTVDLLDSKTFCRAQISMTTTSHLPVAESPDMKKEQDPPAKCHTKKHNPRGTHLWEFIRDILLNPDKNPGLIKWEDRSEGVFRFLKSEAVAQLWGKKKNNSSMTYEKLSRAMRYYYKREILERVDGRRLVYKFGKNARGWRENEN
Method in brief: as §1

[7] = target: SPI1 (Homo sapiens, UniProt P17947 1-270); conditions: protein: recombinant; tags: N-terminal GST; dsDNA, one strand shown
Method in brief: as §1

[8] = target: SPIB (Homo sapiens, UniProt Q01892 1-262); conditions: protein: recombinant; tags: N-terminal GST; dsDNA, one strand shown
Method in brief: as §1

[9] = target: T6, ELK3 (Homo sapiens, UniProt P41970 1-407); conditions: protein: recombinant; tags: N-terminal GST; dsDNA, one strand shown
T6 sequence: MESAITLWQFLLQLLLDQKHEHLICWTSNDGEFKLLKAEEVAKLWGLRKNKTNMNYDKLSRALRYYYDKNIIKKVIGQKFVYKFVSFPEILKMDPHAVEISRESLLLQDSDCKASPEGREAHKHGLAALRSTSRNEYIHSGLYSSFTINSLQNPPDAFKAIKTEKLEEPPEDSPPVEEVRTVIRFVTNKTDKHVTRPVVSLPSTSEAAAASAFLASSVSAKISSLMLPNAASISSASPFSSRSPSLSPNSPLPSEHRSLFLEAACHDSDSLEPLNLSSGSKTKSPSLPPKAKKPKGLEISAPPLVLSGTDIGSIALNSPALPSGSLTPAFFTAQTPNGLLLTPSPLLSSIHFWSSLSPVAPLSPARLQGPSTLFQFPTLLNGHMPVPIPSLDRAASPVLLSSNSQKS
Method in brief: as §1

[10] = target: T7, FEV (Homo sapiens, UniProt Q99581 1-238); conditions: protein: recombinant; tags: N-terminal GST; dsDNA, one strand shown
T7 sequence: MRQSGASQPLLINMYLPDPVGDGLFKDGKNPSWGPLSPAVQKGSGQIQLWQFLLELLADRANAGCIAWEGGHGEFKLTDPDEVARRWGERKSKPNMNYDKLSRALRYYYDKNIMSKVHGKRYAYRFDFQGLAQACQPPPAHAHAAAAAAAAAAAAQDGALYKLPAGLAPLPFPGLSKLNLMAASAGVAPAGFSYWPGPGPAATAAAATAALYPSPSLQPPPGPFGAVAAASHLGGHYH
Method in brief: as §1

[11] = target: ETV5 (Homo sapiens, UniProt P41161 1-510); conditions: protein: recombinant; tags: N-terminal GST; dsDNA, one strand shown
Method in brief: as §1

[12] = target: HSF1 (Homo sapiens, UniProt Q00613 1-529); conditions: protein: recombinant; tags: N-terminal GST; chain copies: 3; dsDNA, one strand shown
Method in brief: as §1

[13] = target: ELF4 (Homo sapiens, UniProt Q99607 1-663); conditions: protein: recombinant; tags: N-terminal GST; dsDNA, one strand shown
Method in brief: as §1

[14] = target: T8, ELK4 (Homo sapiens, UniProt P28324-2 1-405); conditions: protein: recombinant; tags: N-terminal GST; dsDNA, one strand shown
T8 sequence: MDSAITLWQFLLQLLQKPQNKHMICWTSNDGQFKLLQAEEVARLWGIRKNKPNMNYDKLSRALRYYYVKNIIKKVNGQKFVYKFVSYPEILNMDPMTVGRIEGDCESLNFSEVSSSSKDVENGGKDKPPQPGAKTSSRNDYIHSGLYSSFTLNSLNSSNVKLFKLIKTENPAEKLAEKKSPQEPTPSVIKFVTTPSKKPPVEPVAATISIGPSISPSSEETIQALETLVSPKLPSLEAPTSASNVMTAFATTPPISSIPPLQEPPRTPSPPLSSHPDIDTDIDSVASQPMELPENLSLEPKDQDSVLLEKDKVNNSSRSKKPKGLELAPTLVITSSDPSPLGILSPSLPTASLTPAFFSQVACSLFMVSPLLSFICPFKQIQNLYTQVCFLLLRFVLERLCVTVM
Method in brief: as §1

[15] = target: T9, ETV2 (Homo sapiens, UniProt O00321 1-342); conditions: protein: recombinant; tags: N-terminal GST; dsDNA, one strand shown
T9 sequence: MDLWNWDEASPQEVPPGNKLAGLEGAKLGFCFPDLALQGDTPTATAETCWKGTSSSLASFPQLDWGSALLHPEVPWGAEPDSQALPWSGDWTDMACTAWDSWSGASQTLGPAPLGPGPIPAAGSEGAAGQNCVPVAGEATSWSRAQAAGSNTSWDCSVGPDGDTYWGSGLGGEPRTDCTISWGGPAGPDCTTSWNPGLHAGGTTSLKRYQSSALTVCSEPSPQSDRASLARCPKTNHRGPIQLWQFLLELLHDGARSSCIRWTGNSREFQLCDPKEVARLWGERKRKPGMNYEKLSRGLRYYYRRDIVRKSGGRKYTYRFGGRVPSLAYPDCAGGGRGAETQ
Method in brief: as §1

[16] = target: T10, ELF3 (Homo sapiens, UniProt P78545 1-371); conditions: protein: recombinant; tags: N-terminal GST; dsDNA, one strand shown
T10 sequence: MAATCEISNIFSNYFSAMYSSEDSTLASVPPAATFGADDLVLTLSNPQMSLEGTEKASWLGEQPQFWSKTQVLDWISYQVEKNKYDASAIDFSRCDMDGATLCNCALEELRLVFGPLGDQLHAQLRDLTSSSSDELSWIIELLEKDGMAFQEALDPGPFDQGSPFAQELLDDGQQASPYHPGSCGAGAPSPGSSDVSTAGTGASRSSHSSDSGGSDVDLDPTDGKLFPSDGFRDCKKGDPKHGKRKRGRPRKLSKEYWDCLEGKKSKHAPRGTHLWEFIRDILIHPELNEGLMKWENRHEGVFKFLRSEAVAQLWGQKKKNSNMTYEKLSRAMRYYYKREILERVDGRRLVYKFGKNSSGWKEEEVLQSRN
Method in brief: as §1

[17] = target: CRX (Homo sapiens, UniProt O43186 1-299); conditions: protein: recombinant; tags: N-terminal GST; dsDNA, one strand shown
Method in brief: as §1

[18] = target: ETV1 (Homo sapiens, UniProt P50549 1-477); conditions: protein: recombinant; tags: N-terminal GST; dsDNA, one strand shown
Method in brief: as §1

Chain of ELF4 (Q99607 whole entry): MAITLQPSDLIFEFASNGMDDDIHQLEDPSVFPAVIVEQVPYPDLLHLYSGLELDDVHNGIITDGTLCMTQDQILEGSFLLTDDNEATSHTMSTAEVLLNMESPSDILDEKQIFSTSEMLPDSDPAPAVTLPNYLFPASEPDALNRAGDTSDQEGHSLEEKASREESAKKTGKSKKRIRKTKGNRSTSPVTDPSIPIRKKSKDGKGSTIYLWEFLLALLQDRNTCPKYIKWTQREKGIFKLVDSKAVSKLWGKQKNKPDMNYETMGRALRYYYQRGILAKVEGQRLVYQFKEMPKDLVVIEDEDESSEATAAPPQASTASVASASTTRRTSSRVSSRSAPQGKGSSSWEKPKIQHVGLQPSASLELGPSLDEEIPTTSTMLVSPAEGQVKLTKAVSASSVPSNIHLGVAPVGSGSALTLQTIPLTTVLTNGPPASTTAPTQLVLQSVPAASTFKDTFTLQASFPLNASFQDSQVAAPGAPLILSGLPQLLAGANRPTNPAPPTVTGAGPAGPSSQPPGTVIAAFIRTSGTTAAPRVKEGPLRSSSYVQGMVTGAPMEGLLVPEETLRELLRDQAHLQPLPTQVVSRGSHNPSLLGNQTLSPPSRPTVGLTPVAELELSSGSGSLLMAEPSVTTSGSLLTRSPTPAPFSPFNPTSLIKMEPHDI
Chain of ETV5 (P41161 whole entry): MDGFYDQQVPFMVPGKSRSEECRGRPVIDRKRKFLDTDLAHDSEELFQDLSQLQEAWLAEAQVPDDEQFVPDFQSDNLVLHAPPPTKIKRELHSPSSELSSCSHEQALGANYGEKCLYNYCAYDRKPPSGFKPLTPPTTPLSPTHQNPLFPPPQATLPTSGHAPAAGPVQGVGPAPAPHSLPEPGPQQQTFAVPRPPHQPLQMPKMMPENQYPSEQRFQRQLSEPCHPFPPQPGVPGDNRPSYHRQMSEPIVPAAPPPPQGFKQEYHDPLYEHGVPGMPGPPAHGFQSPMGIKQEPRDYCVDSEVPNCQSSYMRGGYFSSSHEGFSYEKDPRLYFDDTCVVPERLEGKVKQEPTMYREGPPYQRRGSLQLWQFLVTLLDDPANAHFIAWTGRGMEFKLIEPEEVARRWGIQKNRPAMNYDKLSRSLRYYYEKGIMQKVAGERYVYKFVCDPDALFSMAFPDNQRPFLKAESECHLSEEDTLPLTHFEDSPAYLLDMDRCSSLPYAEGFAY
Chain of HSF1 (Q00613 whole entry): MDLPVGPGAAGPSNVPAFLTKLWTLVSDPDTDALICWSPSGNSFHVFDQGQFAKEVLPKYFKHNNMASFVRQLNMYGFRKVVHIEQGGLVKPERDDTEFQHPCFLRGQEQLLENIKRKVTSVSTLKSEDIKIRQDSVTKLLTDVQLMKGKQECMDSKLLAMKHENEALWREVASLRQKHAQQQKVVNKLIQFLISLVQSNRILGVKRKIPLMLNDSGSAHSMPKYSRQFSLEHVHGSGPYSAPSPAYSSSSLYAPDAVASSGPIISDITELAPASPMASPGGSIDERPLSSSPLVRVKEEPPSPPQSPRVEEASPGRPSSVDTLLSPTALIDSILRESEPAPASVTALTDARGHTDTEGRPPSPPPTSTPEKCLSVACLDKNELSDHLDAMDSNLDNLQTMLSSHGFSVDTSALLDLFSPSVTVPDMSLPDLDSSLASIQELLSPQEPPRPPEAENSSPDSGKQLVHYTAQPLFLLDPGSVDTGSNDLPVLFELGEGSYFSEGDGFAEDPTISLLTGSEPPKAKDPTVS
Chain of ELF1 (P32519 whole entry): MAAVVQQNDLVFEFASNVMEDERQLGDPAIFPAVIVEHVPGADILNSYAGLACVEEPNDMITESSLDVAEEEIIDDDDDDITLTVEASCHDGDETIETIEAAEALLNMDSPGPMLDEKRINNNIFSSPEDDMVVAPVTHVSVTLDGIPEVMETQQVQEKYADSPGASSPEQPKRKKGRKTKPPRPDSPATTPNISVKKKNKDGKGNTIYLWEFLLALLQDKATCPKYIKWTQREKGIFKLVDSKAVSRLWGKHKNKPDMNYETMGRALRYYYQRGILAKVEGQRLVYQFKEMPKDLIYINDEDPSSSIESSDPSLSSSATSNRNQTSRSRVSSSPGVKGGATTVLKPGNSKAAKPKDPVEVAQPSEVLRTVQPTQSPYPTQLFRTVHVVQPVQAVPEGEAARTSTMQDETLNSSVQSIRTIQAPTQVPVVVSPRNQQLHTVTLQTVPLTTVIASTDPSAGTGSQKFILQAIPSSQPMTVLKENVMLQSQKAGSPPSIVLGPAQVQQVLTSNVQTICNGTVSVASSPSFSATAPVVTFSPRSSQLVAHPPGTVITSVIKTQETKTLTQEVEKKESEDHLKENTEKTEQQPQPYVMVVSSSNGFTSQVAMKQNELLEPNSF
Chain of SPIB (Q01892 whole entry): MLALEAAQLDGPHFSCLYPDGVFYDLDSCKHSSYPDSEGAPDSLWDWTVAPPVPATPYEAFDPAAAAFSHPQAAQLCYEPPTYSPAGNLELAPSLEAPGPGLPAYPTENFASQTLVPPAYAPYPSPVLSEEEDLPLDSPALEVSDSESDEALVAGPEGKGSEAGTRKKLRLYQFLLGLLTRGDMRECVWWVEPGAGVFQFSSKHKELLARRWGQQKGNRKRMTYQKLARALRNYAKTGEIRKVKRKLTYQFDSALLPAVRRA
Chain of ETV1 (P50549 whole entry): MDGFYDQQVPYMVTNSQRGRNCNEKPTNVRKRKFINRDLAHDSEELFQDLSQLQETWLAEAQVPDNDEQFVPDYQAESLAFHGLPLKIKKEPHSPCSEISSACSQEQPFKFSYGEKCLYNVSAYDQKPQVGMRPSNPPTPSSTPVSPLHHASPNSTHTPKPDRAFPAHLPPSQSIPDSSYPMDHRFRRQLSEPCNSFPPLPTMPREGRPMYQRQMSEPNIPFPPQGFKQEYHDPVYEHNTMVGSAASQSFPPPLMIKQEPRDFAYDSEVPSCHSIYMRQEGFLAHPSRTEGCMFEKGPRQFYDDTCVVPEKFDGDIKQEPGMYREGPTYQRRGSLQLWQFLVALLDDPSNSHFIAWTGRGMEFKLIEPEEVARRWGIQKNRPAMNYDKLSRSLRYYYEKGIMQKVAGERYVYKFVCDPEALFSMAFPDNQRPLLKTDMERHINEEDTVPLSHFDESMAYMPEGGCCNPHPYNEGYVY
Chain of CRX (O43186 whole entry): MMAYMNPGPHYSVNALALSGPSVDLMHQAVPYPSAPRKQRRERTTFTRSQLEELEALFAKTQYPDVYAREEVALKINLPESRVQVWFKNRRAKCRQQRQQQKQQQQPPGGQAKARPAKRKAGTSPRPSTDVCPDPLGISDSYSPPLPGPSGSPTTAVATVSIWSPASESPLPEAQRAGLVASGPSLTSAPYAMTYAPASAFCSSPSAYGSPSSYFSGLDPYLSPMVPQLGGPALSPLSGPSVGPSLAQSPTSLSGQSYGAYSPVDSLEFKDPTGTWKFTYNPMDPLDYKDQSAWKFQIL

Sequence | binding signal [1] | binding signal [2] | binding signal [3] | binding signal [4] | binding signal [5] | binding signal [6] | binding signal [7] | binding signal [8] | binding signal [9] | binding signal [10] | binding signal [11] | binding signal [12] | binding signal [13] | binding signal [14] | binding signal [15] | binding signal [16] | binding signal [17] | binding signal [18]
TAAAGA | 1.11 fold enrichment (6-mer frequency, TF over GST control) | 1.04 fold enrichment (6-mer frequency, TF over GST control) | 1.14 fold enrichment (6-mer frequency, TF over GST control) | 1.14 fold enrichment (6-mer frequency, TF over GST control) | 1.14 fold enrichment (6-mer frequency, TF over GST control) | 1.07 fold enrichment (6-mer frequency, TF over GST control) | 1.12 fold enrichment (6-mer frequency, TF over GST control) | 1.11 fold enrichment (6-mer frequency, TF over GST control) | 1.07 fold enrichment (6-mer frequency, TF over GST control) | 1.09 fold enrichment (6-mer frequency, TF over GST control) | 1.07 fold enrichment (6-mer frequency, TF over GST control) | 1.56 fold enrichment (6-mer frequency, TF over GST control) | 1.07 fold enrichment (6-mer frequency, TF over GST control) | 1.11 fold enrichment (6-mer frequency, TF over GST control) | 1.13 fold enrichment (6-mer frequency, TF over GST control) | 1.2 fold enrichment (6-mer frequency, TF over GST control) | 1.85 fold enrichment (6-mer frequency, TF over GST control) | 1.11 fold enrichment (6-mer frequency, TF over GST control)
AAGGTA | 1.1 fold enrichment (6-mer frequency, TF over GST control) | 1.08 fold enrichment (6-mer frequency, TF over GST control) | 1.18 fold enrichment (6-mer frequency, TF over GST control) | 1.05 fold enrichment (6-mer frequency, TF over GST control) | 1.13 fold enrichment (6-mer frequency, TF over GST control) | 1.1 fold enrichment (6-mer frequency, TF over GST control) | 1.07 fold enrichment (6-mer frequency, TF over GST control) | 1.05 fold enrichment (6-mer frequency, TF over GST control) | 1.09 fold enrichment (6-mer frequency, TF over GST control) | 1.02 fold enrichment (6-mer frequency, TF over GST control) | 1.11 fold enrichment (6-mer frequency, TF over GST control) | 1.11 fold enrichment (6-mer frequency, TF over GST control) | 1.1 fold enrichment (6-mer frequency, TF over GST control) | 1.14 fold enrichment (6-mer frequency, TF over GST control) | 1.07 fold enrichment (6-mer frequency, TF over GST control) | 1.16 fold enrichment (6-mer frequency, TF over GST control) | 1.05 fold enrichment (6-mer frequency, TF over GST control) | 1.11 fold enrichment (6-mer frequency, TF over GST control)
